The results in this text go back to PubChem BioAssay AID1259421 (Broad Institute, 2018).

Values joined by “and” are separate entries in the source; they are usually repeats but may differ in a detail not shown here. Identical values can stand only once. About 610 (9.5%) of roughly 6,400 compounds were called active. No stated cut-off is given here; in the data, active means activity change below about -70%; inconclusive means no clear call, values can overlap the other calls; inactive means above that. The full list was thinned out, with actives kept by preference. More than one record can exist for a structure, and the calls need not agree.

This assay in a line: T. gondii ME49Luc in HeLa cells, luciferase assay, 72 h, no IFN-y (AID 1259421). Conditions: stronger effect = lower value, concentration not given here.
For the compound `CCOC(=O)[C@H](CCc1ccccc1)N[C@@H](C)C(=O)N1C(=O)N(C)C[C@@H]1C(=O)O`, the activity change, negative = inhibition was 6.47% (inactive).

`CCN(CC)CCOc1ccc(/C(=C(\Cl)c2ccccc2)c2ccccc2)cc1`: the activity change, negative = inhibition was -69.8% (inactive) and -52.9% (inactive).

In the case of `O=c1cc(-c2ccc(O)cc2)oc2ccc(O)cc12`, the activity change, negative = inhibition is -46.2% (inactive).

As to `O=C(O)CC(O)(CC(=O)[O][Bi]1[O]C(=O)CC(O)(CC(=O)O)C(=O)[O]1)C(=O)O` (stereo not given), the activity change, negative = inhibition is 22.8% (inactive).

With `N#Cc1cc(-c2n[nH]c(-c3ccncc3)n2)ccn1`, the activity change, negative = inhibition is 17.6% (inactive).

Consider `Cc1ccc2c(c1)C(=O)[C@]1(O)CCN(c3ccccc3)C1=N2`, for which the activity change, negative = inhibition was 7.51% (inactive).

For the compound `CC[C@@H]1C(=O)N(C)c2cnc(Nc3ccc(C(=O)NC4CCC(N5CCN(CC6CC6)CC5)CC4)cc3OC)nc2N1C(C)C` (stereo not given in full), the activity change, negative = inhibition is -84.3% (active).

Consider `O=C1[C@@H]2[C@H]3CC[C@H](C3)[C@@H]2C(=O)N1CCCCN1CCN(c2ncccn2)CC1`, for which the activity change, negative = inhibition was 8.23% (inactive).

`NC(=O)NCCCC(N)C(=O)O` (stereo not given): the activity change, negative = inhibition is 15% (inactive).

Regarding `N#Cc1ccncn1`, the activity change, negative = inhibition was 17.2% (inactive).

On to `Cc1ccc(-c2nn(C(C)(C)C)c3ncnc(N)c23)cc1`, for which the activity change, negative = inhibition was -88.2% (active) and -83% (active).

For `C=CCn1c(=O)n(C2OC(CO)C(O)C2O)c2nc(N)[nH]c(=O)c21` (stereo not given), the activity change, negative = inhibition is 0.162% (inactive).

For `COc1ccccc1N1CCN(CCCCN2C(=O)CCC2=O)CC1`, the activity change, negative = inhibition was -10.5% (inactive) and 6.09% (inactive).

As for `O=C(O)c1ccc2c3c1cccc3c(=O)n1c3ccccc3nc21`, the activity change, negative = inhibition was 9.96% (inactive).

On to `O=C(O)CN1CCN(CC(=O)O)CCN([C@H](CO)C(O)CO)CCN(CC(=O)O)CC1.[Gd]` (stereo not given in full), for which the activity change, negative = inhibition was 8% (inactive).

For the compound `CCCCCCCCCCCCCCCC(=O)OC[C@H](COP(=O)(O)OCC[N+](C)(C)C)OC(=O)CCCCCCCCCCCCCCC`, the activity change, negative = inhibition was -5.4% (inactive).

Consider `O=C(c1ccc(OCCN2CCCCC2)cc1)c1c(-c2ccc(O)cc2)sc2cc(O)ccc12`, for which the activity change, negative = inhibition is -9.78% (inactive) and -5.73% (inactive).

Consider `Cn1[nH]c(=O)c(=O)[nH]c1=S`, for which the activity change, negative = inhibition was 14.6% (inactive).

Consider `CCCCCCCC/C=C/CCCCCCCC(=O)NCc1ccc(O)c(OC)c1`, for which the activity change, negative = inhibition is 6.46% (inactive).

For `CC1(C)C(=O)C=C[C@@]2(C)C1C=C[C@]1(C)C2CC[C@@]2(C)[C@H](c3ccoc3)OC(=O)[C@H]3O[C@]321` (stereo not given in full), the activity change, negative = inhibition was -89.3% (active).

As for `COC(=O)C(Cc1ccc(OCCn2c(=O)sc3cc(C(=O)c4ccccc4)ccc32)cc1)C(=O)OC`, the activity change, negative = inhibition is 18.5% (inactive).

`NC(CC(F)C(=O)O)C(=O)O` (stereo not given): the activity change, negative = inhibition is 4.86% (inactive).

As for `Cn1c2ccccc2c2c3c(c4c5ccccc5n(CCC#N)c4c21)CNC3=O`, the activity change, negative = inhibition is -94.9% (active).

For the compound `C[C@H](Oc1ccc(S(C)(=O)=O)cc1C(=O)N1CCN(c2ncc(C(F)(F)F)cc2F)CC1)C(F)(F)F`, the activity change, negative = inhibition is -27.8% (inactive).

Regarding `O=C(O)C[C@H](O)C[C@H](O)/C=C/c1c(C2CC2)nc2ccccc2c1-c1ccc(F)cc1`, the activity change, negative = inhibition is -31.6% (inactive) and 2.61% (inactive).

Consider `CCS(=O)(=O)N(C)C1c2cc(C#N)ccc2OC(C)(C)C1O` (stereo not given), for which the activity change, negative = inhibition was -6.08% (inactive).

`Nc1nc2c(ncn2[C@@H]2O[C@@H](CO)[C@@H](O)[C@H]2O)c(=O)[nH]1`: the activity change, negative = inhibition is -3.02% (inactive).

Regarding `O=C(Cc1ccc(-c2ccc(OCCN3CCOCC3)cc2)cn1)NCc1ccccc1`, the activity change, negative = inhibition was -55.5% (inactive).

Regarding `COc1cc([C@@H]2c3cc4c(cc3C(OC3O[C@@H]5COC(C)O[C@H]5[C@H](O)[C@H]3O)C3COC(=O)[C@@H]32)OCO4)cc(OC)c1O` (stereo not given in full), the activity change, negative = inhibition is -0.506% (inactive).

Consider `CC(=O)O[C@@H]1c2c(ccc3ccc(=O)oc23)OC(C)(C)[C@@H]1OC(=O)CC(C)C`, for which the activity change, negative = inhibition was -2.35% (inactive).

For the compound `C1=C(CN2CCOCC2)COc2c1cccc2OCC1CNCCO1` (stereo not given), the activity change, negative = inhibition was 2.39% (inactive).

For `C=CC(=O)Nc1ccc(Cl)cc1`, the activity change, negative = inhibition is 16.9% (inactive).

Take `CC(NCCc1ccc(O)cc1)C(O)c1ccc(O)cc1` (stereo not given): the activity change, negative = inhibition is 1.92% (inactive) and 4.83% (inactive).

Consider `COc1cc(F)c(C(C)C)cc1-c1ccc(C(F)(F)F)cc1CN1C(=O)O[C@H](c2cc(C(F)(F)F)cc(C(F)(F)F)c2)[C@H]1C`, for which the activity change, negative = inhibition was 13.2% (inactive).

On to `COc1cc2c(cc1OC)[C@@H]1CC(=O)[C@@H](CC(C)C)CN1CC2`, for which the activity change, negative = inhibition was 11.3% (inactive) and 8.82% (inactive).

`CCOC(=O)C1=CC2(CC)CCCN3CCc4c(n1c1ccccc41)C32` (stereo not given): the activity change, negative = inhibition was 23.3% (inactive).

For `COCCOc1ccc2c(c1)ncn2-c1ccc2cccc(N3CCC(N)CC3)c2n1`, the activity change, negative = inhibition was -89.9% (active).

Regarding `CCC1(O)CC2CN(CCc3c([nH]c4ccccc34)C(C(=O)OC)(c3cc4c(cc3OC)N(C)C3C(O)(C(=O)OC)C(C(=O)OC)C5(CC)C=CCN6CCC43C65)C2)C1` (stereo not given), the activity change, negative = inhibition was -82.9% (active).

On to `C[C@@H]1C(SC2CN(C3=NCCS3)C2)=C(C(=O)OCOC(=O)C(C)(C)C)N2C(=O)[C@H]([C@@H](C)O)[C@H]12`, for which the activity change, negative = inhibition was 3.05% (inactive).

With `O=C(O)CN1CCN(CC(=O)O)CCN(CC(=O)O)CCN(CC(=O)O)CC1`, the activity change, negative = inhibition was 0.0247% (inactive).

Regarding `CC12CCC3C(CCC4CC(O)CCC43C)C1CC=C2c1ccccc1` (stereo not given), the activity change, negative = inhibition was 6.05% (inactive).

With `O=C(CCCCCCC(=O)Nc1ccccc1)NO`, the activity change, negative = inhibition was -84% (active) and -91.4% (active) and -89.3% (active).

Consider `Oc1cccc(-c2c3nc(c(-c4cccc(O)c4)c4ccc([nH]4)c(-c4cccc(O)c4)c4nc(c(-c5cccc(O)c5)c5ccc2[nH]5)C=C4)C=C3)c1`, for which the activity change, negative = inhibition was 8.49% (inactive).

Regarding `O=C1C(=O)C(C2CCC(c3ccc(Cl)cc3)CC2)C(=O)c2ccccc21` (stereo not given), the activity change, negative = inhibition was -68.3% (inactive) and -68.8% (inactive).

On to `CO/N=C(/C(=O)NC1C(=O)N2C(C(=O)OC(C)OC(C)=O)=C(COC(N)=O)CSC12)c1ccco1` (stereo not given), for which the activity change, negative = inhibition was 4.1% (inactive).

On to `COc1ccc2cc(-c3nc(-c4ccc(S(C)=O)cc4)[nH]c3-c3ccncc3)ccc2c1` (stereo not given), for which the activity change, negative = inhibition is -51.3% (inactive).

With `CN(C)Cc1c(C(=O)NCCOc2ccc(C(=O)NO)cc2)oc2ccccc12`, the activity change, negative = inhibition is -78.9% (active).

Turning to `C=C[C@@](C)(O)CCC1C(=C)CCC2[C@@](C)(CO)CCC[C@]12C` (stereo not given in full), the activity change, negative = inhibition was 13.4% (inactive).

With `COc1ccccc1C1(O)CCN(CCCn2c3ccccc3c3ccccc32)CC1`, the activity change, negative = inhibition is -73.1% (active) and -52.5% (inactive).

Regarding `CC(C)C(N)=O`, the activity change, negative = inhibition is 7.84% (inactive).

For `Cc1cc(C)c(/C=C2\C(=O)Nc3ccccc32)[nH]1`, the activity change, negative = inhibition was 12.4% (inactive) and 24.8% (inactive).

As to `NC(N)=NC(N)=NCCc1ccccc1`, the activity change, negative = inhibition was -13.4% (inactive).

With `COc1cc(OC)c(C(C)=O)c(O)c1C`, the activity change, negative = inhibition was 2.79% (inactive).

For the compound `NC(Cc1ccc(O)cc1)C(=O)O` (stereo not given), the activity change, negative = inhibition is 3.44% (inactive).

On to `COC(=O)C1CC2=CC(=O)CCC2(C)C23OC2CC2(C)C(CCC24CCC(=O)O4)C13` (stereo not given), for which the activity change, negative = inhibition is 3.98% (inactive).

Regarding `CN(C)CCN1C(=O)c2cccc3cc(NC(N)=O)cc(c23)C1=O`, the activity change, negative = inhibition was 5.35% (inactive).

Turning to `Nc1ncnc2nc[nH]c12`, the activity change, negative = inhibition is 5.62% (inactive).

In the case of `CCOc1nc2cccc(C(=O)OC(C)OC(=O)OC3CCCCC3)c2n1Cc1ccc(-c2ccccc2-c2nn[nH]n2)cc1` (stereo not given), the activity change, negative = inhibition is 26.2% (inactive) and -2.58% (inactive).

On to `C[C@@H](NC(=O)/C(C#N)=C\c1ccc(O)c(O)c1)c1ccccc1`, for which the activity change, negative = inhibition was -3.05% (inactive).

Consider `COc1ccc(-c2coc3cc(O)ccc3c2=O)c(OC)c1`, for which the activity change, negative = inhibition is 11.6% (inactive).

On to `CC(=O)O[C@@H]1CC2C(C)(C)C(=O)C3OC3[C@]2(C)C2CC[C@@]3(C)[C@H](c4ccoc4)OC(=O)C4OC43[C@@]21C` (stereo not given in full), for which the activity change, negative = inhibition was 26.1% (inactive).

As for `OC1(c2ccc(Cl)c(C(F)(F)F)c2)CCN(CCCC(c2ccc(F)cc2)c2ccc(F)cc2)CC1`, the activity change, negative = inhibition was -65.8% (inactive) and -91.8% (active).

In the case of `Cc1ccc(NC2=CC(=O)c3sc(C)nc3C2=O)cc1`, the activity change, negative = inhibition is -74.1% (active).

For the compound `N[C@@H](CSS(=O)(=O)O)C(=O)O`, the activity change, negative = inhibition is 14.6% (inactive).

Turning to `COc1cccc2c1C(=O)c1c(O)c3c(c(O)c1C2=O)C[C@@](O)(C(C)=O)C[C@@H]3OC1CC(N)C(O)C(C)O1` (stereo not given in full), the activity change, negative = inhibition was -89.8% (active).

With `O=[N+]([O-])c1cc(Cl)ccc1S(=O)(=O)N1CCN(Cc2ccccc2)CC1`, the activity change, negative = inhibition is 26.6% (inactive).

For `CC(C)OC(=O)OCOP(=O)(CO[C@H](C)Cn1cnc2c(N)ncnc21)OCOC(=O)OC(C)C`, the activity change, negative = inhibition is -84% (active).

`CN(C)CCC1(c2ccc(Cl)cc2)Cc2ccccc2C(=O)O1` (stereo not given): the activity change, negative = inhibition was 24.4% (inactive) and 4.82% (inactive).

In the case of `CCCc1c(OCCCCc2nn[nH]n2)ccc(C(C)=O)c1O`, the activity change, negative = inhibition was 3.01% (inactive).

For the compound `Cn1nnc(-c2ccc(-c3ccc(N4C[C@H](CO)OC4=O)cc3F)cn2)n1`, the activity change, negative = inhibition was 60.5% (inactive).

As to `Cc1onc(-c2ccccc2)c1C(=O)N[C@@H]1C(=O)N2[C@@H](C(=O)O)C(C)(C)S[C@@H]12`, the activity change, negative = inhibition was 3.42% (inactive).

For `COc1ccc2cccc(N3CCN(CCNC(=O)c4ccc(F)cc4)CC3)c2c1`, the activity change, negative = inhibition is 40.8% (inactive) and 23.4% (inactive).

Turning to `CCOc1ccc(Cc2cc([C@@H]3O[C@H](CO)[C@@H](O)[C@H](O)[C@H]3O)ccc2Cl)cc1`, the activity change, negative = inhibition is 4.88% (inactive) and 10.3% (inactive).

On to `Clc1cccc2c1CN(C1=NCCN1)C2`, for which the activity change, negative = inhibition is 4.53% (inactive) and 6.96% (inactive).

Consider `CC(=O)O/N=C1/C(=O)N(Cc2cc(Cl)ccc2Cl)c2ccc(Cl)cc21`, for which the activity change, negative = inhibition is -78.1% (active).

On to `CCCCCCCCCCCCC/C=C/[C@@H](O)[C@H](CO)NC(C)=O`, for which the activity change, negative = inhibition was 16.6% (inactive).

For `O=c1[nH]nc(Sc2ncc([N+](=O)[O-])s2)n1-c1ccc2c(c1)OCCO2`, the activity change, negative = inhibition was 34.4% (inactive).

Consider `NC(=O)c1ccc[n+]([C@@H]2O[C@H](COP(=O)(O)OP(=O)(O)OC[C@H]3O[C@@H](n4cnc5c(N)ncnc54)[C@H](O)[C@@H]3O)[C@@H](O)[C@H]2O)c1`, for which the activity change, negative = inhibition is -1.89% (inactive).

`CCOC(=O)c1cc(C#N)c(N2CCC(C(=O)NS(=O)(=O)Cc3ccccc3)CC2)nc1C`: the activity change, negative = inhibition is 13.4% (inactive).

Consider `N#C/C(=C/c1ccc(O)c(O)c1)C(=O)Nc1ccccc1`, for which the activity change, negative = inhibition was 11.3% (inactive).
